In all, about 290,000 compounds went through this assay and about 150 (0.052%) were called active. This excerpt belongs to a sample that is enriched for actives. Results with a measured potency or affinity are listed apart. Values without a mark were called inactive.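 Rule for the calls: active = inhibition of at least 50% with at least 30 cells and total cytoplasm GFP at most 10,000,000; inconclusive = under 30 cells or total GFP of 10,000,000 plus; inactive = the rest.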
biological target: G-protein coupled receptor 35 (Homo sapiens) (UniProt Q9HC97); experiment: GPR35 antagonists blocking zaprinast-driven arrestin recruitment, primary screen, imaging, U2OS, beta-arrestin-GFP, zaprinast agonist (AID 2058); conditions: U2OS GPR35 beta-arrestin-GFP translocation imaging, zaprinast antagonism; at 10 µM; hits give high values
Sequence (Q9HC97 whole entry, looked up): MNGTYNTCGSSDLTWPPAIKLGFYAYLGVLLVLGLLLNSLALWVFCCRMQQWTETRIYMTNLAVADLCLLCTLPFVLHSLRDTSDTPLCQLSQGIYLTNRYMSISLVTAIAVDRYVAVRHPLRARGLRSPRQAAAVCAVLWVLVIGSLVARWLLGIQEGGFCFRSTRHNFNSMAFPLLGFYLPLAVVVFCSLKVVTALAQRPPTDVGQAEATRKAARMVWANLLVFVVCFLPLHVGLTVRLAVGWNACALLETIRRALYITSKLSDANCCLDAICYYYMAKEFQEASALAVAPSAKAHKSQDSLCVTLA

| SMILES | inhibition |
| --- | --- |
| CCN(CC)c1ccc(/C=C(\C#N)c2ccccn2)cc1 | 15.1% |
| CC(C)C(C)NC(=O)CN1C(=O)NC2(CCc3ccccc32)C1=O (configuration not stated) | 9.4% |
| Cc1nn(-c2ccccc2)nc1C(N)=O | 12.1% |
| O=C(CCC1N=C2c3ccccc3N=C(SCC(=O)NCC3CCCO3)N2C1=O)NCc1ccc(F)cc1 (configuration not stated) | -0.5% |
| CC(=O)N1CC=C2C(C#N)=C(N)C(C#N)(C#N)C(C)C2C1 (configuration not stated) | 13.2% |
| COc1cc(/C=C2\C(=N)N3N=C(S(C)(=O)=O)SC3=NC2=O)cc(OC)c1OCCOc1ccccc1C | 3.6% |
| CCc1ccc(C(C)NC(=O)c2ccc3c(c2)OCO3)cc1 (configuration not stated) | -12.5% |
| NNC(=O)c1oc2nc(-c3cccs3)cc(-c3ccco3)c2c1N | -11.1% |
| NNC(=O)c1sc(-c2ccc(Cl)cc2)cc1N | 10.1% |
| CCOC(=O)CC1C(=O)NCCN1c1nc2c(C)cccn2c(=O)c1/C=C1\SC(=S)N(CC(C)C)C1=O (configuration not stated) | 58.9% (active) |
| N#C/C(=C/c1ccc(N2CCOCC2)o1)c1ccc(Br)cc1 | 37.8% |
| CC(C)Cn1c(N)c(C(=O)COC(=O)/C=C/c2cccs2)c(=O)n(C)c1=O | 12.1% |
| CCc1ccc(/C=C2/SC(=S)N(CCC(=O)Nc3cccc(C(=O)O)c3)C2=O)cc1 | -9.9% |
| COc1cc(/C=C2/SC(=S)N(Cc3ccccc3)C2=O)ccc1O | -5.7% |
| Cc1cc(C)c(NC(=O)NC2CCCCC2)c(C)c1 | -0.9% |
| CC1Cc2ccccc2N1C(=O)c1cccnc1 (configuration not stated) | 20.2% |
| O=C(Nc1ccc(N2CCOCC2)cc1)c1ccc([N+](=O)[O-])cc1 | 14.4% |
| O=[N+]([O-])c1c(Nc2ccc(O)cc2)cc(Cl)c2nonc12 | 72.1% (active) |
| CC(C)CC(NS(=O)(=O)OCC(Cl)(Cl)Cl)c1ccccc1 (configuration not stated) | 6.5% |
| CC(C)(C)OC(=O)N1CC=C2C(C#N)=C(N)C(C#N)(C#N)[C@H](c3cccnc3)[C@H]2C1 | 3.8% |
| O=C(CCN1C(=O)/C(=C/c2ccc(Cl)cc2)SC1=S)Nc1cccc(C(=O)O)c1 | 1.5% |
| Cc1ccc(C2C3CN(C(C)C)CC=C3C(C#N)=C(N)C2(C#N)C#N)cc1 (configuration not stated) | 100% (active) |
| O=C(CCCN1C(=O)/C(=C/c2ccco2)SC1=S)Nc1cccc(C(=O)O)c1 | 5.8% |

| SMILES | inhibition |
| --- | --- |
| O=C(NNC(=S)Nc1ccc(F)cc1F)c1ccco1 | -12.7% |
| O=C(/C=C/c1ccc2ccccc2n1)c1cc(Cl)ccc1O | 7.6% |
| CCn1c(CNC(=O)c2ccc(Cl)cc2)nnc1SCC(=O)N1CCOCC1 | -15.6% |
| COc1ccc([C@@H]2[C@H]3CN(C(C)=O)CC=C3C(C#N)=C(N)C2(C#N)C#N)c2ccccc12 | -18.9% |
| O=Cc1[nH]c2ccccc2c1N(C(=O)CCl)c1ccccc1 | -1.1% |
| O=C(CCCN1C(=O)/C(=C\c2cccs2)SC1=S)Nc1cccc(C(=O)O)c1 | 0.3% |
| COc1ccc(C2CC(c3ccc(F)cc3)=NN2c2ccccc2)cc1OC (configuration not stated) | -7.1% |
| O=C(CSc1nnc(-c2ccc(F)cc2)o1)c1ccc2c(c1)OCCO2 | 11.5% |
| CCOC(=O)C1CCN(C(=O)CSc2ccccc2)CC1 | -1.8% |
| S=c1nc(-c2ccccc2)n(Cc2cccnc2)c2c1CCCC2 | 14.8% |
| Cc1ccc(NC(=O)C(C)Sc2nnc(-c3cccnc3)n2-c2ccccc2)cc1 (configuration not stated) | -0.8% |
| C#CCOCCOCCOCCNc1nc(N2CCN(C(=O)[C@H]([C@@H](C)CC)n3cc(CCCN=C(N)N)nn3)CC2)nc(N2CCN(C(=O)[C@H](Cc3ccc(O)cc3)n3cc(CCO)nn3)CC2)n1 | -6.4% |
| CCOC(=O)C1=C(O)c2ccccc2C(=O)/C1=C\c1ccc(CC)cc1 | 31.1% |
| NNC(=O)c1oc2nc(-c3ccco3)cc(-c3ccco3)c2c1N | 92.5% (active) |
| COC(=O)c1cc(NC2c3ccccc3C(=O)N2c2cccnc2)cc(C(=O)OC)c1 (configuration not stated) | -4% |
| O=C(O)c1ccc(COc2ccccc2[N+](=O)[O-])o1 | 9.8% |
| CC1Cc2ccccc2N1C(=O)CN(C)S(=O)(=O)c1cccc2cccnc12 (configuration not stated) | -6.9% |
| O=C(/C=C/c1ccccc1)NC(NC(=S)Nc1cc(Cl)ccc1Cl)C(Cl)(Cl)Cl (configuration not stated) | 27.8% |
| CCCN1C=CC(=C/C=C(\C#N)C(=O)OCC)C=C1 | 7.2% |
| O=C1CC(c2ccccc2)N1c1ccccc1 (configuration not stated) | 8.1% |
| CCN(CC)C(=O)c1ccc(-c2nnc(Nc3ccc(C(=O)NC)cc3)c3ccccc23)cc1 | 5% |
| CCS(=O)(=O)c1ncc(Cl)c(C(=O)Nc2ccc(S(=O)(=O)N3CCC(C)CC3)cc2)n1 | 27.7% |
| CC(=O)c1sc2nc(-c3cccs3)cc(C(F)(F)F)c2c1N | 19.7% |

| SMILES | inhibition |
| --- | --- |
| COc1ccccc1/C=C/C(=C1/C(=O)N(c2ccccc2)N=C1C)c1ccc(C)cc1 | -2% |
| COc1cc(/C=N/N=C(N)N)ccc1OCc1ccccc1Cl | -8.2% |
| CC(/C=C1\SC(=S)N(CCCC(=O)Nc2ccc(C(=O)O)cc2)C1=O)=C\c1ccccc1 | 114% (active) |
| CC(/C=C1\SC(=S)N(CCC(=O)Nc2ccc(O)cc2)C1=O)=C\c1ccccc1 | 0.1% |
| COc1ccc(N=C2S/C(=C\c3ccc(OC(C)C(=O)O)c(OC)c3)C(=O)N2CCc2c[nH]c3ccccc23)cc1 (configuration not stated) | -11.1% |
| CCOc1cccc(/C=C(/C#N)c2nc3ccccc3[nH]2)c1OCC(=O)O | -3.5% |
| O=C(CCN1C(=O)S/C(=C\c2ccc(Cl)cc2)C1=O)Nc1ccc(C(=O)O)cc1 | 4.2% |
| Cc1oc(-c2ccccc2F)nc1CN1CCC(C(=O)NC2CC2)CC1 | -1.6% |
| CC(C)CNS(=O)(=O)c1ccc2c(c1)OCCO2 | 13.4% |
| Nc1nonc1-n1nnc(C(=O)N/N=C/c2ccc(OCc3ccc(F)cc3)cc2)c1COc1ccccc1 | 5.9% |
| COC(=O)c1ccc2c(c1)C(C)(C)C(/C=C/c1ccccc1O)=[N+]2C | 18.9% |
| CCOC(=O)C1=C(Cc2ccc(F)cc2)C(=O)c2ccccc2C1=O | 11.7% |
| Cc1ccc(/C=C(/C#N)C(=O)NC(C)c2ccccc2)o1 (configuration not stated) | -7.7% |
| Oc1ccc(/C=N/Nc2nc(-c3cccnc3)nc3ccccc23)c(O)c1 | 8.3% |
| Cc1noc(C)c1C(=O)OCC(=O)c1c(N)n(CC(C)C)c(=O)n(C)c1=O | -3.5% |
| C/C(=N/NC(=O)CNC(=O)C1COc2ccccc2O1)c1cccc(O)c1 (configuration not stated) | 0.2% |
| CC(=O)N(c1ccccc1)C1CCCC1 | -22.8% |
| O=[N+]([O-])c1c(-c2cn[nH]c2)n[nH]c1-c1cn[nH]c1 | -2% |
| CC1CCCC(C)N1C(=O)c1cc2ncc(CCCl)cn2n1 (configuration not stated) | -11.5% |
| CCOC(=O)CC1C(=O)NCCN1c1nc2ccc(C)cn2c(=O)c1/C=C1\SC(=S)N(CC(C)C)C1=O (configuration not stated) | 21.7% |
| CC(C)C1=NN2C(=N)CC(=O)N=C2S1 | -12.3% |
| Cc1cc(=O)oc2c(C)c3occc3cc12 | -1.8% |
| CCOc1ccccc1/C=N/NC(=O)c1c(C)nc2ccc(Br)cn12 | 10.2% |

| SMILES | inhibition |
| --- | --- |
| CCC(=O)Nc1nnc(SCC(=O)NCCc2ccc(OC)c(OC)c2)s1 | -2.7% |
| COc1ccc(/C=N/N2C(=O)CN(C(=O)c3ccccc3)C2c2ccc(OC)cc2)cc1 (configuration not stated) | 1.5% |
| COc1ccc(C(=O)NCCc2nnc(SCC(=O)Nc3ccc(Br)cc3)n2C)cc1 | 0.4% |
| CSc1nc2ccccc2cc1/C=C(\C#N)c1ccccc1 | 3.1% |
| CCc1cccc2c(C(=O)C(F)(F)F)cn(CC(=O)N3CCOCC3)c12 | 7.2% |
| COc1ccc(NC(=O)c2cc3c([nH]c4ccccc43)c(C)n2)cc1 | -5.7% |
| COC(=O)C1=C(C)N=C2SCCC(=O)N2C1c1cc(Br)ccc1OC (configuration not stated) | -10.8% |
| COc1ccc(NC(=O)COC(=O)C2CC(=O)N(c3ccc(C)cc3)C2)cc1 (configuration not stated) | -10.1% |
| CN1CC=C2C(C#N)=C(N)C(C#N)(C#N)[C@H](c3cccs3)[C@H]2C1 | 39.8% |
| CN(Cc1nc(-c2cccc(Cl)c2)no1)C1CCOCC1 | -8.4% |
| COC(=O)c1cccc(NC(=O)c2nn(C(C)C)c(=O)c3ccccc23)c1 | 25.1% |
| COCCN(CC(=O)NC1CCCCC1)C(=O)/C=C/C(=O)c1ccc(OC)cc1O | 15.7% |
| Cc1nc(N2CCC(C)CC2)c2c(C)c(C(=O)Nc3ccc(C(F)(F)F)cc3)sc2n1 | 25.3% |
| COC(=O)c1cc(OC)c(OC)cc1N1C(=O)CCCC1=O | 8.7% |
| O=S(=O)(Nc1ccc(N=Nc2ccccc2)cc1)c1ccccc1 | -12.2% |
| CC1(C)CCCC2=C1CC1C(=O)N(O)C(=O)C1C2 (configuration not stated) | 2.3% |
| COc1cc(/C=C2/SC(=S)N(Cc3ccccc3)C2=O)cc(Cl)c1O | 74.4% (active) |
| CC(=O)N1CCc2cc(S(=O)(=O)CCC(=O)N3CCN(c4ccccc4F)CC3)ccc21 | 6.2% |
| CN(C)/C=C1\C(=O)ON=C1c1ccccc1 | -9.5% |
| O=C(CCN1C(=O)S/C(=C/c2ccccc2)C1=O)Nc1ccc(C(=O)O)c(O)c1 | 13.4% |
| CCOc1cc(/C=C(\C#N)c2nc3ccccc3[nH]2)ccc1OC(C)C(=O)O (configuration not stated) | 9.3% |
| COc1ccccc1N1CCN(CCCn2c(=S)[nH]c3ccccc3c2=O)CC1 | -1.1% |
| Cc1ccsc1-c1nc(C(N)=O)c2[nH]c(=O)n(-c3ccc(Cl)cc3)c2n1 | -1.2% |

From PubChem BioAssay AID2058 (Sanford-Burnham Center for Chemical Genomics, 2009)
